The text below walks through data of PubChem BioAssay (NCI).

The panel holds about 83,000 compounds, 20% with a hit somewhere; the sample as a whole holds those more often.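 Assay: single dose, 48 h. Readout: percent growth (0 = no net growth; negative = cell death). Active: <10.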 A number with no mark means an inactive call. Calls of active or inactive are those of the source.

What all share (assay): NCI-60 one-dose screen, 48 h (100 = growth as untreated, 0 = no growth, -100 = all killed)
Common to all, as to conditions: 10 µM unless noted

Assay [1] concerns T-47D breast.
Assay [2] relates to BT-549 breast.
For assay [3], the system named is MDA-MB-435 melanoma.
Assay [4] deals with SW-620 colon.
Assay [5] relates to MCF7 breast.
The test system of assay [6] is HCT-116 colon.
Assay [7] deals with HCC-2998 colon.
The test system of assay [8] is KM12 colon.

Take `CCOC(=O)c1cn2ncnc(Oc3ccc(NC(=O)NCCN(CC)CC)c(Cl)c3)c2c1C`: the growth in assay [1] is 45.4%; in assay [2], 81.9%; in assay [3], 9.11% (active); in assay [4], 28.7%; in assay [5], 58.1%; in assay [6] it was 36.5%. Also, the growth was 68.3% in assay [7] and 96.4% in assay [8].
With `Nc1ccc(Sc2ccc([N+](=O)[O-])c3nonc23)cc1`, the growth in assay [1] was 54.5%; in assay [2], 88.8%; in assay [3], 99.2%; in assay [4] it was 46%; in assay [5], 73.2%; in assay [6], 66.3%. For the same compound, the growth in assay [7] was 108%; in assay [8] it was 96.2%.
`C[N+]1=C(/C=C/c2ccc(O)c3ncccc23)C(C)(C)c2ccccc21`: the growth in assay [1] is 23.7%; in assay [2] it was 81.2%; in assay [3], 59.6%; in assay [4], 89%; in assay [5], 13.7%; in assay [6], 10.4%. In addition, the values for the growth in assay [7] and in assay [8] were 92% and 84.4%, respectively.
For `COc1ccc2c(c1OC)C(=O)O[C@H]2[C@H]1c2c(cc3c(c2OC)OCO3)CCN1C`, the growth was 109% in assay [1]; 98.3% in assay [2]; 54.1% in assay [3]; 92.1% in assay [4]; 93.9% in assay [5]; 92.6% in assay [6]. Moreover, the growth in assay [7] was 96.6%; in assay [8] it was 95.2%.
For the compound `COc1cc(/C=C/c2c(C(C)=O)c(C)nc3ccccc23)cc(OC)c1OC`, the growth in assay [1] is 39.7%; in assay [2] it was 48.4%; in assay [3], -0.529% (active); in assay [4], 29.6%; in assay [5] it was 19.3%; in assay [6] it was 23.9%. For the same compound, the growth in assay [7] is 54.8%; in assay [8] it was 29.1%.
With `Cc1ccc(C(=O)NN2C(=O)CSC2c2ccc(Cl)cc2)cn1` (configuration not stated), the growth in assay [1] was 84%; in assay [2], 192%; in assay [3], 91.1%; in assay [4], 97%; in assay [5], 105%; in assay [6] it was 96%. Also, the growth is 96.5% in assay [7] and 97.9% in assay [8].
As for `CCOC(=O)NCCc1ccccc1`, the growth in assay [1] is 106%; in assay [2] it was 108%; in assay [3], 108%; in assay [4], 99.2%; in assay [5] it was 99.1%; in assay [6], 108%. Moreover, the results for the growth in assay [7] and in assay [8] were 90.3% and 108%, respectively.
Turning to `CCOc1ccc2nc(SCc3nc4n(n3)S(=O)(=O)c3ccccc3N4C)sc2c1`, the growth in assay [1] is 45.2%; in assay [2], -10.6% (active); in assay [3], 60.8%; in assay [4], 14%; in assay [5], 47.3%; in assay [6], 19.1%. The growth is 28.5% in assay [7] and 7.52% (active) in assay [8].
For `O=C1CCC(C(=O)NCCNCCNC(=O)C2CCC(=O)N2)N1` (configuration not stated), the growth is 85% in assay [1]; 81.3% in assay [2]; 104% in assay [3]; 94.8% in assay [4]; 98.3% in assay [5]; 87.8% in assay [6]. Further, the growth in assay [7] is 105%; in assay [8] it was 102%.
On to `NC1=NC(c2cccc(Br)c2)c2sc3ccc(Cl)cc3c2N1` (configuration not stated), for which the growth in assay [1] was 88.8%; in assay [2] it was 122%; in assay [3] it was 98.2%; in assay [4], 103%; in assay [5], 75.4%; in assay [6], 97.9%. The growth in assay [7] was 114%; in assay [8] it was 93.7%.
Regarding `CN(C)CC#Cc1ccc2ncc(C#N)c(Nc3ccc(F)c(Cl)c3)c2c1`, the growth in assay [1] was 44%; in assay [2] it was 51.1%; in assay [3], 65.3%; in assay [4] it was 57.3%; in assay [5], 79.4%; in assay [6] it was 40.7%. Moreover, the growth in assay [7] was 60.3%; in assay [8], 79.7%.
For `CCOC(=O)c1c2c(n(-c3ccc(C#N)cc3)c1-c1ccccc1)C=CCC2`, the growth in assay [1] is 72.6%; in assay [2], 97.8%; in assay [3], 95.3%; in assay [4], 96.9%; in assay [5] it was 76.4%; in assay [6] it was 66.2%. In addition, the growth in assay [7] is 90.5%; in assay [8], 91.8%.
With `Cc1nc2ccccc2c(/C=C/c2ccc(Cl)cc2)c1C(=O)/C=C/c1cccs1`, the growth was 50.1% in assay [1]; 90.9% in assay [2]; 89.3% in assay [3]; 72.4% in assay [4]; 41.9% in assay [5]; 33.9% in assay [6]. The growth in assay [7] is 73.5%; in assay [8], 81.5%.
`COc1cccc(Cc2cc(-c3ccccc3)nn(CC(=O)c3ccccc3)c2=O)c1`: the growth in assay [1] was 72.5%; in assay [2] it was 64.5%; in assay [3] it was 61.2%; in assay [4] it was 55.1%; in assay [5], 45.9%; in assay [6], 68.9%. Also, the results for the growth in assay [7] and in assay [8] were 84.7% and 57.8%, respectively.
`Cc1nn(-c2ccccc2)c2c1N=c1s/c(=C\c3ccc(C(F)(F)F)cc3)c(=O)n1CN2`: the growth was 54% in assay [1]; 72.2% in assay [2]; 61.4% in assay [3]; 75.7% in assay [4]; 56.9% in assay [5]; 27.8% in assay [6]. The growth in assay [7] was 74.2%; in assay [8], 97.2%.
`CN(C)CCS(=O)(=O)Nc1cc(-c2ccc3ncc(C#N)c(Nc4ccc(F)c(Cl)c4)c3c2)cnc1Cl`: the growth was -30.5% (active) in assay [1]; -60.2% (active) in assay [2]; -76.8% (active) in assay [3]; -11.1% (active) in assay [4]; 0.35% (active) in assay [5]; -51.6% (active) in assay [6]. Moreover, the growth in assay [7] is -83.3% (active); in assay [8], -25.4% (active).
For `Cc1ccc2sc3c(NCCN)nc4ccccc4c3c(=O)c2c1`, the growth in assay [1] is 65.6%; in assay [2], 88.1%; in assay [3], 46.2%; in assay [4], -61.9% (active); in assay [5] it was 47.9%; in assay [6], 7.89% (active). Moreover, the growth was -33% (active) in assay [7] and 14.1% in assay [8].
Regarding `COc1ccc(CN2c3ccccc3Sc3ccccc32)c(F)c1`, the growth in assay [1] is 11.9%; in assay [2], 56.5%; in assay [3] it was -51% (active); in assay [4], 10.3%; in assay [5], 22.6%; in assay [6] it was 15.7%. For the same compound, the growth was 61.6% in assay [7] and 25.8% in assay [8].
For `Cc1onc2c(-c3ccccc3)n[nH]c(=O)c12`, the growth in assay [1] is 83.3%; in assay [2], 67.7%; in assay [3], 96.9%; in assay [4], 111%; in assay [5], 89.8%; in assay [6], 104%. For the same compound, the figures for the growth in assay [7] and in assay [8] were 94.8% and 107%, respectively.
As for `CSc1ccc2c(c1)c(CCN)c(C)n2Cc1ccc(Cl)c(Cl)c1`, the growth in assay [1] is -73.7% (active); in assay [2], -79.6% (active); in assay [3], -91.4% (active); in assay [4], -63.8% (active); in assay [5], -68.9% (active); in assay [6], -92.3% (active). The growth in assay [7] is -88.4% (active); in assay [8], -90.2% (active).
As for `c1ccc(Nc2cc(-c3cccnc3)[nH]n2)cc1`, the growth in assay [1] was 99.5%; in assay [2], 99.4%; in assay [3] it was 101%; in assay [4], 115%; in assay [5], 88.9%; in assay [6] it was 105%. The values for the growth in assay [7] and in assay [8] were 104% and 96.3%, respectively.
With `COc1ccc(C(=O)C(C)C)c2ccccc12`, the growth in assay [1] was 92.2%; in assay [2] it was 113%; in assay [3], 97.9%; in assay [4] it was 95.2%; in assay [5], 107%; in assay [6], 101%. Further, the growth in assay [7] is 107%; in assay [8], 101%.
In the case of `C/C=C(\C)C(=O)N[C@H]1[C@@H](OC(C)=O)C[C@]2(C)C3CC[C@@]4(C)C(CC[C@@H]4C(C)N(C)C)C3CCC2[C@H]1O` (some centres not stated), the growth in assay [1] was 60.6%; in assay [2], 63.4%; in assay [3] it was 1.82% (active); in assay [4] it was 63.9%; in assay [5] it was 61.9%; in assay [6] it was 30.7%. Besides, the growth in assay [7] was 69.2%; in assay [8], 45.6%.
Take `CCCCOc1ccc(/C=N/NC(N)=S)cc1`: the growth in assay [1] is 23.8%; in assay [2], 73.6%; in assay [3], 85.5%; in assay [4], 73.3%; in assay [5] it was 61.7%; in assay [6], 67.8%. The results for the growth in assay [7] and in assay [8] were 79.7% and 69.2%, respectively.
As to `COc1cc(Nc2nc(NCCN)nc3cc[nH]c(=O)c23)cc(OC)c1`, the growth was 122% in assay [1]; 66.7% in assay [2]; 69.6% in assay [3]; 64.2% in assay [4]; 77.2% in assay [5]; 46.6% in assay [6]. Further, the growth in assay [7] was 79.3%; in assay [8] it was 76%.
With `Cc1c(C(=O)N[C@@H](Cc2ccccc2)C(=O)C(=O)NCc2ccc(F)cc2)[nH]c2ccccc2c1=O`, the growth in assay [1] is 103%; in assay [2], 110%; in assay [3], 101%; in assay [4], 97.5%; in assay [5], 91.2%; in assay [6], 99.9%. Further, the growth in assay [7] is 93.8%; in assay [8], 101%.
Regarding `Cc1[nH]c(C(=O)Nc2ccc(C(=O)NCCN)cc2OC(C)C)c(Cl)c1Cl`, the growth was -1.29% (active) in assay [1]; 103% in assay [2]; -17.6% (active) in assay [3]; -89% (active) in assay [4]; 5.44% (active) in assay [5]; -50.1% (active) in assay [6]. For the same compound, the values for the growth in assay [7] and in assay [8] were -41.7% (active) and 8.19% (active), respectively.
For the compound `N/C(=N\c1nc2ccccc2s1)NC(=O)Nc1cccc2ccccc12`, the growth is 38.5% in assay [1]; 71.6% in assay [2]; -27.7% (active) in assay [3]; 19.7% in assay [4]; 23.1% in assay [5]; 0.264% (active) in assay [6]. In addition, the growth was 38.9% in assay [7] and 14.7% in assay [8].
For `CNc1nc2c(s1)C(c1cccc(F)c1)CC(=O)N2` (configuration not stated), the growth in assay [1] is 94.8%; in assay [2], 94.5%; in assay [3], 99.9%; in assay [4] it was 102%; in assay [5], 95.2%; in assay [6], 99.8%. Moreover, the growth in assay [7] is 104%; in assay [8], 101%.
